A-T KAP1 phos: candidate therapy for ataxia-telangiectasia; F2112 A-T fibroblasts, KAP-1 phosphorylation AlphaLISA; neocarzinostatin DNA damage 30 min before lysis; Potency, µM (highest dose often 57.5 µM), for inactives: at the highest dose activation, usual class: activators; 0.19% of 320,000 active; note: potency is the fitted concentration of half-maximal effect; % of control where 0% means no effect; nearly all actives have a fitted effect of over 45% in size
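ATM-like activity read as KAP-1 phosphorylation via AlphaLISA donor/acceptor antibody pairs after lysis and 6 hr at 25C. Cells were ATM-null patient fibroblasts (F2112, hTERT), dosed 60 min, then exposed to the DSB inducer NCS for 30 min.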
CCT modulator: changes cytosolic chaperonin activity. purified chaperonin ATPase assay, HTRF ADP detection, 30 min. activity change, % (no concentration beside the values), hits read low. 0.3% of 360,000 active. AID 651819; in the data active = activity change below about -30%; note: % is set by controls: 0 for no effect and ±100 for the full control effect
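TRiC (40 or 20 nM final, by batch activity) in 30 mM Tris pH 7.4, 100 mM KCl, 5 mM MgCl2, 1 mM DTT was treated with compound at 76 uM single dose, then 10 uM ATP, 30 min at 37 °C. ADP was read by HTRF Transcreener.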
Nrf2 ARE act: activates Nrf2 signaling. AREc32 ARE-luciferase reporter (MCF7-derived line), luminescence, 24 h. Potency, µM (doses to about 46.1 µM), for inactives: top-dose activation, most hits filed as activators. 0.31% of 410,000 active. AID 624171; note: potency is the fitted concentration of half-maximal effect; % of control where 0% means no effect; nearly all actives have a fitted effect of over 65% in size
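Steps: seed AREc32_Fluc cells (1000/well, 5% FBS OPTI-MEM); incubate overnight at 37 deg C; add 23 nL compound; incubate 24 hr; add Steady-Glo; hold 30 min RT; read luminescence.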
TCR activator: activators of T cell receptors; primary human leukocytes, anti-CD3, IL-2 HTRF, 48 h; Potency, µM (titrated, usually from 9.22 µM), for inactives: at the top dose activation of IL-2 secretion, most hits filed as activators; 330,000 tested, under 10 active; AID 504894; note: % of control where 0% means no effect
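IL-2 release read by HTRF sandwich (Eu cryptate donor, d2 acceptor, 665 nm emission) after 48 hr exposure of primary human leukocytes to compound together with anti-CD3 beads in the absence of co-stimulatory signals.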
Nrf2 block: inhibitors of Nrf2 signaling; A549 ARE-Fluc reporter, luciferase luminescence, 18-24 h; Potency, µM (series often up to 46 µM), inactives show at the highest dose activity change, negative = inhibition, usual class: inhibitors; 2.1% of 360,000 active; AID 504444; note: potency is the fitted concentration of half-maximal effect; % is set by controls: 0 for no effect and ±100 for the full control effect; nearly all actives have a fitted effect of over 60% in size
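Nrf2 function is reported as luminescence of an ARE-controlled luciferase in A549 cells. Compounds were tested at several concentrations, and a CellTiter-Fluor read on the same wells flagged cytotoxicity.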
A549 tox: kills or reduces viability of A549 cells in Nrf2 counter-screen. 0.16% of 390,000 active. Potency, µM (doses to about 46 µM), inactives show at the top dose activity change, negative = cytotoxicity, most hits filed as inhibitors. A549 ARE-Fluc cells, CellTiter-Fluor viability, 18-24 h. AID 504648; note: potency is the fitted concentration of half-maximal effect; % is set by controls: 0 for no effect and ±100 for the full control effect
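A549 ARE-Fluc cells in 5% FBS OPTI-MEM, 5000 cells/well, rested 2 h then exposed to compounds in concentration-response for 18-24 h at 37 °C. Viability by CellTiter-Fluor fluorescence (Ex 405/Em 525) after 30 min; luciferase luminescence (BugLite, 15 min, RT) read afterwards.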
Starred values were filed as active, the others as inactive; u = inconclusive; x = no result given; [ ] = dose if it differs, or a comment. The list is not random: actives were taken first. Their share in the collection is about 2.6%. Unless noted, calls come from the whole dose curve; as a rule, active = well fitted curve in the direction sought with a large enough effect; inconclusive = small, poorly fitted or top-dose-only effect, or another doubt; inactive = no such curve, though single readings can be large; an effect the other way counts as inactive or inconclusive.

SMILES	A-T KAP1 phos	CCT modulator	Nrf2 ARE act	TCR activator	Nrf2 block	A549 tox
COc1ccc(C(=O)Nc2nc3cc4c(cc3s2)OCCO4)c(OC)c1	-12%	0	4%	0%	21µM*	-4%
COc1ccccc1Oc1nc2c(c(=O)n(C)c(=O)n2C)n1Cc1cccc(Br)c1	x	x	0%	x	16µM*	0%
CCOC(=O)c1ccc(NS(=O)(=O)c2ccc3c(c2)n(C)c(=O)n3C)cc1	-13%	-3	5%	13%	21µM*	11%
C=CCN(c1ccccc1C(=O)O)S(=O)(=O)c1ccc(C)cc1	6%	-1	2%	-1%	1%	8%
O=C(NCCCCc1ccccc1)C1CC(c2cccc([N+](=O)[O-])c2)=NO1 (stereo not given)	6%	-7	0%	2%	u	0%
Cc1nc2c(C(=O)NCCC3=CCCCC3)c[nH]n2c(=O)c1Cl	-1%	-39*	0%	x	4%	1%
C[C@H](NC(=O)c1nc[nH]c1C(=O)N[C@@H](CCCCNC(=O)OC(C)(C)C)C(=O)OC(C)(C)C)C(=O)OCc1ccccc1	1%	0	0%	-2%	6%	-3%
COc1ccc(N(CC(=O)Nc2nccs2)S(=O)(=O)c2c(C)[nH]c(=O)[nH]c2=O)cc1	0%	-37*	-1%	-8%	7%	-5%
COc1ccc(NC(=O)C(NC(=O)/C=C\c2ccc3c(c2)OCO3)c2ccc(C)cc2)cc1 (stereo not given)	x	x	0%	x	3%[9.27 µM]	8%
COc1ccc(-c2cn3cc([N+](=O)[O-])ccc3n2)cc1OC	-1%	0	0%	1%	3.7µM*	-1%
O=C(c1cc(S(=O)(=O)N2CCN(c3ccccc3)CC2)ccc1Cl)N1CCCCCCC1	0%	-2	0%	x	21µM*	-7%
COc1ccc(S[C@@H](CCN2CC[C@H](NC(=O)OCc3ccccc3)CCC2=O)c2ccccc2)cc1	-12%	-2	3%	-1%	18µM*	-24%
COc1ccc(C2C3C=CCC(c4ccccc4)C3C(=O)N2Cc2ccccc2)cc1Cl (stereo not given)	x	x	x	x	21µM*	u
COc1ccc(C(=O)C(C)Oc2cccc(NC(=O)c3cccc([N+](=O)[O-])c3)c2)cc1 (stereo not given)	3%	0	0%	1%	26µM*	-9%
CC(=O)Oc1c(Cl)cc(Cl)cc1/C=C/c1ccc2ccccc2n1	-1%	1	13µM*	-8%	16%	9%
CC(Oc1ccccc1)C(=O)N1CCN=C1SCc1ccccc1 (stereo not given)	11%	-42*	0%	1%	2%	5%
COc1ccc(Cc2nnc(NC(=O)c3ccccc3F)s2)cc1	-8%	-1	6%	-10%	3%	-15%
O=C(Nc1ccc(N2CCN(C(=O)c3ccco3)CC2)cc1)c1cc(Br)ccc1Cl	-8%	1	0%	-4%	23µM*	-15%
C=CCN1c2ccccc2[C@]23C[C@@H](C(=O)OC)N(C(=O)c4cc(C)oc4C)C2=NC(C(=O)OC)=C(C(=O)OC)[C@H]13	-10%	-2	-2%	0%	u	u
COc1cc(/C=C2\CCC(C3CCCC3)C2=O)cc(OC)c1OC (stereo not given)	9%	2	2%	0%	-3%	0%
COc1ccc2occ(CC(=O)Nc3ccc(S(=O)(=O)Nc4nccc(C)n4)cc3)c2c1	x	x	1%	x	6%	-3%
COc1ccccc1NC(=O)C(OC(=O)CNC(=O)c1ccccc1)c1ccccc1 (stereo not given)	x	x	x	x	13%	-1%
O=C(CSc1cn(CCNC(=O)c2ccc3ccccc3c2)c2ccccc12)NCc1ccco1	6%	-1	6%	-5%	23µM*	-27%
CCOC(=O)c1c(NC(=O)c2ccc(S(=O)(=O)N(CC(C)C)CC(C)C)cc2)sc2c1CCN(CC)C2	x	x	1%	x	x	7%
O=C(c1ccc([N+](=O)[O-])o1)N1CCc2ccccc2C1	2%	0	11%	-1%	u	-13%
SMILES	A-T KAP1 phos	CCT modulator	Nrf2 ARE act	TCR activator	Nrf2 block	A549 tox
CCC1CCCCN1S(=O)(=O)c1ccc(NC(=O)c2cccnc2)cc1 (stereo not given)	39%	2	2%	7%	-19%	10%
COCCn1c(C)cc(C(=O)CSc2nnc(C)s2)c1C	x	-1	-1%	-1%	15µM*	-2%
COc1ccc2cc3cc(C(=O)NCc4ccco4)oc3nc2c1	x	0	4%	x	5.2µM*	-25%
COc1ccc2c(CNCCc3ccccc3OC)c(C(=O)O)n(Cc3ccc(F)cc3Cl)c2c1	x	x	1%	x	u	-21%
CN(C)c1oc(/C=C/c2ccccc2)nc1C#N	u	-2	7.9µM*	0%[46.1 µM]	u	u
CC1=C(C(=O)OCC2CCCO2)C(c2cccc(C(F)(F)F)c2)C2=C(CC(c3ccco3)CC2=O)N1 (stereo not given)	3%	-1	4%	-9%	23µM*	u
Cc1ccc(S(=O)(=O)N2CCN(CCOc3cccc(C)c3)CC2)cc1	6%	0	0%	-2%	21µM*	-7%
COc1ccc(-c2noc(CCC(=O)NC3CCCCC3)n2)cc1	-1%	1	0%	-5%	16µM*	-11%
COc1ccc(NC(=O)c2ccc3c(c2)C(=O)N(CC2CCCO2)C3=O)c(OC)c1 (stereo not given)	-13%	-1	0%	5%	u	-2%
COCCCNC(=O)c1sc2nc(C)c(C(=O)Nc3ccc(Cl)cc3)c(-c3ccc(Br)cc3)c2c1N	x	x	0%	x	7%[9.27 µM]	-6%
Cc1nn(Cc2ccc(Cl)cc2)c(C)c1NC(=O)CCCn1nc(C)c([N+](=O)[O-])c1C	x	-1	4%	4%[46.1 µM]	21µM*	u
Cc1cc2c(s1)c1cnn(Cc3ccc(F)cc3)c(=O)c1n2C	x	x	x	x	-13%	-8%
CC(C)n1c(SCC(=O)Nc2nc3c(s2)CCCC3)nc2c1c(=O)n(C)c(=O)n2C	-1%	-5	-1%	-5%[46.1 µM]	23µM*	-16%
CCN(Cc1ccccc1)Cc1c(O)ccc2c(=O)c(-c3ccc(Cl)cc3)c(C(F)(F)F)oc12	x	x	-1%	x	8%	-6%
CC(C)(CO)CNC(=O)c1ccc(OC2CCN(C(=O)C3CC3)CC2)cc1	6%	-4	1%	6%	13%	2%
Cc1cccc(NC(=O)C2CCN(S(=O)(=O)c3cccc4nsnc34)CC2)n1	6%	-2	-1%	-3%	u	-2%
CCOC(=O)Cc1ccc(NS(=O)(=O)c2ccc(SC)cc2)cc1	-1%	0	1%	6%	u	-8%

Bioassay records as filed in PubChem.
